Screening data from PubChem.
Rows were chosen to be rich in hits. Some 3.1% of all compounds tested hit in one or more screens of this group.
RAD52 inh: RAD52 (human) annealing inhibition. recombinant RAD52 DNA annealing, FRET fluorescence. 360,000 compounds, 0.46% hits. P43351. inhibition, % at 18.7 µM;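 active = every replicate showing at least 50% inhibition; inconclusive = mean inhibition at least 50% but not in every replicate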
Target sequence (P43351 whole entry, looked up): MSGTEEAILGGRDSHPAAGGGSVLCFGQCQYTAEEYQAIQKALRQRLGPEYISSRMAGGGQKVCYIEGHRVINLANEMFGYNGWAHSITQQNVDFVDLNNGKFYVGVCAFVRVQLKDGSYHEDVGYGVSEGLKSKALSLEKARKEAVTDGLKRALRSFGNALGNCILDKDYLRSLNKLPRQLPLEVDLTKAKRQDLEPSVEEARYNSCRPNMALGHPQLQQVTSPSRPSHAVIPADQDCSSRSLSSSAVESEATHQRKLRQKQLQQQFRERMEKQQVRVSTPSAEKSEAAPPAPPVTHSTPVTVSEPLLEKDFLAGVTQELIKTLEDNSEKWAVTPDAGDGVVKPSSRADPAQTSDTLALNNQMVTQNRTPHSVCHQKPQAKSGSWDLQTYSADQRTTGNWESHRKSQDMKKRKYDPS
DENV2 CPE rescue: protects cells from dengue virus 2 cytopathic effect | DENV2-infected cells, cytopathic effect rescue, plate reader | AID 651640 | CPE inhibition, % at 9.99 µM | 350,000 compounds, 1.7% hits; in the data active = CPE inhibition above about 20%, passing the limit was not always enough; inconclusive = no clear call, values can overlap the other calls; tested in BHK-21 cells
AF4-AF9 inh: blocks AF4 peptide binding to human AF9; P42568; AlphaScreen, biotin-AF4 peptide binding to FLAG-AF9; inhibition, % at 10 µM; 350,000 compounds, 0.47% hits; AID 651704;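 active = every replicate reaching a set inhibition limit, whatever the replicate mean, cut at about 25% in these data; inconclusive = mean inhibition reaches that limit but some replicates miss it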
dFosB act: mouse delta FosB homodimer activation. purified delta FosB, TAMRA-CDK5 oligo fluorescence polarization; percent of positive-control signal above neutral wells. 340,000 compounds, 0.99% hits. AID 493131. activation, % at 25 µM. P13346;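 active = mean activation above about 17%, with every replicate also reaching it, limit read from the data, passing the limit was not always enough; inconclusive = only one of the two conditions met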
Target sequence (P13346 whole entry, looked up): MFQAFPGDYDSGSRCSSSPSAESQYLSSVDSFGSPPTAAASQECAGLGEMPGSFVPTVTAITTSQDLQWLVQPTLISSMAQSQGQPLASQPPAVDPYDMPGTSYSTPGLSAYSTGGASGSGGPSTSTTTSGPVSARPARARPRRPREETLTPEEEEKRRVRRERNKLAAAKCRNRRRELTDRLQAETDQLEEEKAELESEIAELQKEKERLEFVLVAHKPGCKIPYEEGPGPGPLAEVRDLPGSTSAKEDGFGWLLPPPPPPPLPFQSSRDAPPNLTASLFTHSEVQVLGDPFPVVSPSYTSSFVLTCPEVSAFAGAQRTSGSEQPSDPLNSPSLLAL
RAD54 inh: blocks human RAD54 Holliday junction branch migration | Q92698 | FAM/BHQ fluorescence | 360,000 compounds, 0.14% hits | inhibition, % at 10.4 µM;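 active = mean normalized replicate activity at least 40 and at least half of replicates scoring 40 or more; inconclusive = only one of the two criteria met; inactive = mean below 40 and under half of replicates reaching 40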;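 also: inhibitors cause a drop in the FAM fluorescence signal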
GSIS activator: GLuc luminescence reporter in INS-1E cells, primary screen for activators of glucose-dependent secretion of insulin. AID 743287. 370,000 compounds, 0.61% hits. activation, % at 16.6 µM. INS-1E GLuc reporter insulin secretion, 2-3 h;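 active = lowest replicate activation of at least 40%, so every replicate reaches that level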
Of the large screens only hits and unclear results are named; the others gave an inactive call.

COc1ccc(C#Cc2ccc([C@H]3[C@@H](CO)N4CCCCN(C(=O)Nc5ccc(F)cc5)C[C@@H]34)cc2)cc1	DENV2 CPE rescue 30.0 (no result: dFosB act)
C[C@H](CO)N1C[C@H](C)[C@@H](CN(C)S(=O)(=O)c2ccccc2)Oc2ccc(NC(=O)CCCN(C)C)cc2CC1=O	none (no result: dFosB act)
C[C@H](CO)N1C[C@H](C)[C@H](CN(C)Cc2ccc(C(F)(F)F)cc2)Oc2c(NS(=O)(=O)c3cn(C)cn3)cccc2C1=O	none (no result: dFosB act)
COc1ccc(NC(=O)Nc2ccc3c(c2)C(=O)N([C@@H](C)CO)C[C@@H](C)[C@@H](CN(C)S(=O)(=O)c2cn(C)cn2)OCCCC[C@@H](C)O3)cc1	none (no result: RAD52 inh, AF4-AF9 inh, dFosB act)
C[C@H](CO)N1C[C@H](C)[C@H](CN(C)Cc2ccc(C(=O)O)cc2)Oc2c(NC(=O)C3CC3)cccc2C1=O	none (no result: dFosB act)
C[C@@]12C(=O)N(c3cccc(Cl)c3)C(=O)N1[C@@H]1c3ccccc3OC[C@@H]1[C@H]2c1ccccc1	AF4-AF9 inh 43
Cc1ccc(S(=O)(=O)N(C)C[C@@H]2OCCCC[C@@H](C)Oc3ccc(NC(=O)Nc4ccc(C(F)(F)F)cc4)cc3C(=O)N([C@@H](C)CO)C[C@H]2C)cc1	DENV2 CPE rescue 53 (no result: dFosB act)
COc1cccc(/C=C2\SC(=O)N(CCC(=O)NNC(=O)c3ccccc3Cl)C2=O)c1	GSIS activator 97 (no result: RAD52 inh, DENV2 CPE rescue, AF4-AF9 inh)
CN1C(=O)c2cc(NC(=O)c3ccc4c(c3)OCO4)ccc2OC[C@H]2O[C@@H](CC(=O)O)CC[C@@H]21	DENV2 CPE rescue 40 (no result: dFosB act)
COc1ccc(NC(=O)Nc2cccc3c2O[C@H](CN(C)C(=O)Nc2ccc(OC)cc2)[C@H](C)CN([C@@H](C)CO)C3=O)cc1	none (no result: dFosB act)
CC(C)C[C@H](NC(=O)c1[nH]cnc1C(=O)N[C@@H](Cc1ccccc1)C(=O)OC(C)(C)C)C(=O)OC(C)(C)C	none
O=C(Nc1ncn[nH]1)c1ccc(Cl)c(Cl)c1	GSIS activator 44
O=C(Cn1c(=O)oc2cc(S(=O)(=O)N3CCCC3)ccc21)N1CCN(c2ccccc2)CC1	none
O=C(O)c1ccccc1	DENV2 CPE rescue 110
O=C(N[C@H]1CC[C@@H](CCNS(=O)(=O)c2ccc(F)cc2)O[C@H]1CO)C1CCOCC1	DENV2 CPE rescue 38 (no result: dFosB act)
COc1ccc(CN(C)C[C@H]2Oc3ccc(NC(=O)C4CCCCC4)cc3C(=O)N([C@@H](C)CO)C[C@@H]2C)cc1	none (no result: dFosB act)
COc1ccc(NC(=O)Nc2ccc3c(c2)C(=O)N([C@@H](C)CO)C[C@@H](C)[C@@H](CN(C)Cc2ccc(Cl)c(Cl)c2)OCCCC[C@@H](C)O3)cc1	none (no result: dFosB act)
C[C@H](CO)N1C[C@H](C)[C@H](CN(C)Cc2ccc3c(c2)OCO3)OCCCC[C@H](C)Oc2ccc(NC(=O)NC3CCCCC3)cc2C1=O	DENV2 CPE rescue 26 (no result: dFosB act)
CCOC(=O)C1C(=O)C=C(c2cccs2)CC1c1ccccc1C (stereo not drawn)	GSIS activator 49 (no result: RAD52 inh, DENV2 CPE rescue, AF4-AF9 inh, RAD54 inh)
Cc1cnc(C(=O)OC(C)C(=O)NCc2ccccc2)cn1 (stereo not drawn)	GSIS activator 59.1
C[C@H](CO)N1C[C@H](C)[C@H](CN(C)C)Oc2cc(-c3cccc(C#N)c3)ccc2S1(=O)=O	none (no result: dFosB act)
CCc1cc(=O)oc2cc(C)cc(OCC(=O)NC(Cc3c[nH]c4ccc(O)cc34)C(=O)O)c12 (stereo not drawn)	none
COc1cccc(S(=O)(=O)N2C[C@@H](O)COC[C@@H]3O[C@@H](CC(=O)N4CCCCC4)CC[C@H]32)c1	DENV2 CPE rescue 29 (no result: dFosB act)
COc1cc2c(cc1NC(=O)c1ccc(C)c([N+](=O)[O-])c1)oc1ccccc12	GSIS activator 53 (no result: RAD52 inh, DENV2 CPE rescue, AF4-AF9 inh)
CO[C@H]1CN(C)C(=O)c2ccc(NC(=O)C3CC3)cc2OC[C@H](C)N(Cc2nccs2)C[C@@H]1C	none (no result: dFosB act)
C[C@@H]1CN([C@H](C)CO)C(=O)Cc2cc(NC(=O)c3ccncc3)ccc2O[C@@H]1CN(C)C(=O)Nc1ccccc1	DENV2 CPE rescue inconclusive (no result: dFosB act)
OCc1cn(-c2ccccc2)nc1-c1ccc(Br)cc1	DENV2 CPE rescue 48
O=c1[nH]c2cc(Cl)ccc2n(CCNc2ncc(C(F)(F)F)cc2Cl)c1=O	GSIS activator 72 (no result: RAD52 inh, DENV2 CPE rescue, AF4-AF9 inh, RAD54 inh)
Cc1occc1C(=O)Nc1cc(S(=O)(=O)N2CCOCC2)ccc1OC(C)C	none
O=C(O)/C=C/C(=O)c1ccc2c(c1)CCc1ccccc1-2	DENV2 CPE rescue 29.3
O=C(CSc1ncnc2scc(-c3ccccc3)c12)Nc1ccc(C(=O)O)cc1	GSIS activator 147 (no result: DENV2 CPE rescue)
C[C@H](CO)N1C[C@H](C)[C@@H](CN(C)Cc2ccc3c(c2)OCO3)Oc2c(NC(=O)CCC(F)(F)F)cccc2C1=O	none (no result: RAD52 inh, DENV2 CPE rescue, AF4-AF9 inh, dFosB act, RAD54 inh)
COCC(=O)N1CCCCN2[C@@H](CO)[C@H](c3ccc(-c4ccc(C)cc4)cc3)[C@@H]2C1	DENV2 CPE rescue 47 (no result: dFosB act)
C[C@@H]1CN([C@@H](C)CO)C(=O)c2cc(NS(=O)(=O)c3ccc(F)cc3)ccc2O[C@H]1CN(C)C(=O)NC1CCCCC1	DENV2 CPE rescue 35 (no result: dFosB act)
C[C@@H]1CCCCO[C@H](CN(C)C(=O)Cc2ccccc2)[C@@H](C)CN([C@@H](C)CO)C(=O)c2cc(NS(=O)(=O)c3cn(C)cn3)ccc2O1	DENV2 CPE rescue 31.4 (no result: dFosB act)
CCCNC(=O)N1[C@H](CNC(C)=O)[C@@H](c2ccccc2)[C@@H]1CO	DENV2 CPE rescue 29.7 (no result: RAD52 inh, AF4-AF9 inh, dFosB act)
CCCCC(=O)Nc1cc([N+](=O)[O-])ccc1Cl	DENV2 CPE rescue 23 (no result: RAD54 inh)
O=C1C=CC(=O)N1CCNc1ncc(C(F)(F)F)cc1Cl	GSIS activator 147 (no result: RAD54 inh)
O=C(N[C@@H]1CC[C@@H](CCNS(=O)(=O)c2ccc(F)cc2)O[C@H]1CO)c1cnccn1	DENV2 CPE rescue 51 (no result: dFosB act)
O=C(Oc1ccccc1)c1ccccc1C(=O)Oc1ccccc1	DENV2 CPE rescue 27
CCc1nc2ccccc2c(C(=O)O)c1C	none (no result: RAD52 inh, DENV2 CPE rescue, AF4-AF9 inh, GSIS activator)
CCS(=O)(=O)Nc1ccc2c(c1)C(=O)N(C)C[C@H](OC)[C@@H](C)CN(C(=O)NC(C)C)[C@@H](C)CO2	none (no result: dFosB act)
C[C@@H]1CN([C@H](C)CO)C(=O)c2cccc(NS(=O)(=O)c3ccccc3)c2O[C@H]1CN(C)CC1CCCCC1	none (no result: dFosB act)
O=C(CSc1nnc(-c2cccs2)n1-c1ccccc1)Nc1ccccc1	none (no result: RAD52 inh, DENV2 CPE rescue, AF4-AF9 inh, RAD54 inh, GSIS activator)
COc1ccc(Cl)cc1NC(=O)c1nnn(CC(=O)Nc2ccc(C)c(C)c2)c1N	dFosB act 125
CO[C@@H]1CN(C)C(=O)c2cc(NC(=O)Nc3ccccc3)ccc2OC[C@H](C)N(C(=O)CN(C)C)C[C@H]1C	none (no result: dFosB act)
COc1ccccc1NC(=O)COc1cccnc1[N+](=O)[O-]	none
